Results on 14 molecules are retold here after PubChem BioAssay (NCI).

This is part of a sample that, as a whole, favours compounds with a hit. Of some 83,000 tested, about 20% had one in any assay.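 For each line, cells grew in 96-well plates with the test compound present at a single concentration for 48 hours.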 Unmarked numbers belong to inactive results. The source made the active and inactive calls. The calls were made as follows: active = growth percent below 10; inactive = the rest.

This assay concerns SK-MEL-28 melanoma. As to the kind of experiment: NCI-60 one-dose screen, 48 h (100 = growth as untreated, 0 = no growth, -100 = all killed). The settings on record: 10 µM unless noted.
On to `CCOC(=O)c1cnc2ccc(Br)cc2c1Nc1cccc(S(N)(=O)=O)c1`, for which the growth was 109%.

Take `CCCCC(CCCCCC(CCCC)C1NC(C)Cc2cc(OC)c(OC)cc21)C1NC(C)Cc2cc(OC)c(OC)cc21` (centres undefined): the growth is -98% (active).

For the molecule `O=C(N=c1n(-c2ccccc2)nc2n1CCN2C1=NCCN1C(=O)c1ccc(Cl)cc1)c1ccc(Cl)cc1`, the growth is 88.8%.

As to `O=C(OCc1ccc2c(Cl)cc(Cl)c(O)c2n1)N1CCN(C(=O)c2cc3cc(F)ccc3[nH]2)CC1`, the growth was 60.7%.

`CC1=C/C(=C(\c2cc(C)c(O)c(C(=O)O)c2)c2c(Cl)cccc2Cl)C=C(C(=O)O)C1=O`: the growth is 116%.

For the molecule `COc1ccc(C(=O)CCC(=O)O)cc1`, the growth was 112%.

As to `CCN(CC)c1ccc(/C=C/C=C2\NC(=O)NC2=O)cc1`, the growth is 57.5%.

With `COc1cc(NCc2ccccc2O)c2ncccc2c1`, the growth was 111%.

In the case of `O=C(Oc1ccc(Cl)cc1[N+](=O)[O-])Oc1ccc(Cl)cc1[N+](=O)[O-]`, the growth was 106%.

In the case of `COc1ccc(-c2cc(-c3ccc(OC)c(OC)c3)nc(SCCCCCC(=O)NO)n2)cc1`, the growth was 35.5%.

`O=C(NCCCNC(=O)OCc1ccc2cccc(O)c2n1)OCc1ccc2cccc(O)c2n1`: the growth was 64.3%.

As for `CCCCNC(=O)NS(=O)(=O)Cc1ccccc1`, the growth was 108%.

Consider `Nc1cccc2c1C(=O)c1cccc(NC(=O)c3ccccc3)c1C2=O`, for which the growth is 44.6%.

Regarding `Cc1cc(NN=C(c2ccc(O)cc2)c2ccc(O)cc2)c([N+](=O)[O-])cc1[N+](=O)[O-]`, the growth is 61.6%.
